# About 3,000 (1%) of roughly 290,000 compounds were called active. This is one part of a sample in which actives are shown more often than they occur. No stated cut-off is given here; in the data, active means inhibition mostly above about 36% (no sharp cut-off); inactive means mostly below about 34%.
# Assay: NOD1 signaling inhibitors, primary screen, cell-based, luminescence, uHTS (AID 1578);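 further: HEK-293T reporter cells stimulated with the NOD1 agonist gamma-tri-DAP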
# Details: NOD1-driven NF-kB luciferase reporter cells, at 4 µM, stronger effect = higher value
row,Structure (SMILES),inhibition
1,COc1ccc(CC(=O)NC(C)c2nnc(SCCOc3ccc(OC)cc3)n2C)cc1 (configuration not stated),-0.8% (inactive)
2,Cc1cc(C(=O)COC(=O)c2ccc3c(c2)OCO3)c(C)n1Cc1cccs1,-27.2% (inactive)
3,O=c1cc(N2CCN(c3ccccc3)CC2)[nH]c(=O)n1-c1ccccc1,-19.3% (inactive)
4,Cc1ccc(CSc2nc3ccsc3c(=O)n2Cc2ccccn2)cc1,-0.8% (inactive)
5,O=C(CC1C(=O)NCCN1Cc1ccc(-c2ccccc2)cc1)NCCCn1cccn1 (configuration not stated),-27.9% (inactive)
6,CCOc1cc(/C=C2/COc3ccccc3C2=O)ccc1OCC(=O)N(C)C,36.8% (inactive)
7,O=C1N/C(=N\N=C\c2ccc3ncccc3c2)SC1Cc1ccc(SC(F)F)cc1 (configuration not stated),-44% (inactive)
8,COc1ccc(-n2ncc3c(N4CCC(C(N)=O)CC4)ncnc32)cc1,-30% (inactive)
9,Nc1ccc(S(=O)(=O)Nc2nccc(/C=C/c3ccc(Cl)cc3)n2)cc1,22.2% (inactive)
10,COc1ccc(N2C(=O)c3ccccc3NC2c2cccnc2)cc1 (configuration not stated),-14.4% (inactive)
11,N#Cc1nc(Cc2ccccc2)oc1NCc1ccccc1,-5.9% (inactive)
12,Cc1ccc(N2CC(C(=O)N3CCCc4ccccc43)CC2=O)cc1 (configuration not stated),-10.4% (inactive)
13,CC(C)(C)NC(=O)CN(Cc1ccc2c(c1)OCO2)C(=O)CNC(=O)c1cccs1,-12.6% (inactive)
14,COc1cccc(-c2nc(-c3ccccc3)no2)c1,-49.3% (inactive)
15,O=C(Nc1ccc(C(=O)O)cc1)Nc1cccc([N+](=O)[O-])c1,-12.4% (inactive)
16,O=C(CCCN1C(=O)/C(=C/c2cccs2)SC1=S)Nc1cccc(C(=O)O)c1,-20.6% (inactive)
17,COc1cc(/C=C/C(=O)O)ccc1OCc1ccc([N+](=O)[O-])cc1,-13.3% (inactive)
18,O=C(Cn1nnc2ccccc21)N/N=C\c1cccs1,-35.5% (inactive)
19,O=C1CC(N(CCc2ccccc2)C(=S)Nc2ccccc2)C(=O)N1c1ccc(Br)cc1 (configuration not stated),-50% (inactive)
20,CCOC(=O)C1CCCN(C2=NC(=O)/C(=C/c3ccc(OC)cc3)S2)C1 (configuration not stated),-6.7% (inactive)
21,O=C(Nc1nncs1)C1COc2ccccc2O1 (configuration not stated),-18.9% (inactive)
22,COc1cc(N/C(=N/S(=O)(=O)c2ccccc2)c2ccccc2)ncn1,48.5% (active)
23,CCOC(=O)c1c(C2CC2)csc1NC(=O)COC(=O)c1cc(OC)c(OC)cc1[N+](=O)[O-],-39.9% (inactive)
24,COc1cccc(-n2cnc3sc(C)cc3c2=O)c1,-25.1% (inactive)
25,N#C/C(C(N)=O)=c1/ccc2c(c1)N1C3=C(CCCC3)CC3CCCCC31N=2 (configuration not stated),86.2% (active)
26,Cc1ccc(NC(=O)CSc2nnc(/N=C/N(C)C)s2)cc1,-37.6% (inactive)
27,COc1ccc(N2CCN(C(=O)C3CCN(S(=O)(=O)c4c(C)noc4/C=C/N(C)C)CC3)CC2)cc1,-9.1% (inactive)

# Reference: PubChem BioAssay AID1578 (Sanford-Burnham Center for Chemical Genomics, 2009)
